Compound activity deposited in PubChem BioAssay by National Center for Advancing Translational Sciences (NCATS).
PLK1 PBD block = blocks phosphopeptide binding to human PLK1 polo-box domain. Plk1 PBD binding of FITC phosphopeptide, fluorescence polarization. Potency, µM, actives largely listed as inhibitors. 360,000 compounds, 2.8% hits; also: series mostly up to about 57 µM; nearly all actives have a fitted effect of over 65% in size
CBFb RUNX1 block = blocks binding between human CBF-beta and RUNX1; Q01196+Q13951; AlphaScreen CBFb-His/RUNX1-biotin binding, biochemical; Potency, µM (doses to about 59.8 µM), hits mostly inhibitors; 230,000 tested, under 10 active
Target sequence (Q01196 whole entry, looked up): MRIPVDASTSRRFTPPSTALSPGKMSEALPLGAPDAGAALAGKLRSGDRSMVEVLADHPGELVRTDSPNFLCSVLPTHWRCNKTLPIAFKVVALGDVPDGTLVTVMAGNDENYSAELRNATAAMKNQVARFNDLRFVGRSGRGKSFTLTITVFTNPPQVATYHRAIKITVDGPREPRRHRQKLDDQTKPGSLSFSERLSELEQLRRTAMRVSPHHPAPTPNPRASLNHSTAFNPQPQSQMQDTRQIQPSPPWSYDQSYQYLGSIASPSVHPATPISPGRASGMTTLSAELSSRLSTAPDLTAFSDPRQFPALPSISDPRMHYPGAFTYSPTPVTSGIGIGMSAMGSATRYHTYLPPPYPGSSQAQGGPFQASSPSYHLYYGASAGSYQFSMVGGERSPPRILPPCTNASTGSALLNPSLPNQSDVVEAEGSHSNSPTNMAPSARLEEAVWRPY
Target sequence (Q13951 whole entry, looked up): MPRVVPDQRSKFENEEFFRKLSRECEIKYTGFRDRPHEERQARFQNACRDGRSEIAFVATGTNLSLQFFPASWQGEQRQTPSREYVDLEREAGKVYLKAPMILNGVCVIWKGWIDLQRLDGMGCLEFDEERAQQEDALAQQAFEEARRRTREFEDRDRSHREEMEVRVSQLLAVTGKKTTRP
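Interaction loss through any mechanism counts as activity. Pre-formed complex of His-CBF-beta and biotin-RUNX1 (30 nM apiece) is incubated with compound 15 min, then with 50 ng nickel and 50 ng streptavidin beads for 90 min before AlphaScreen detection.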
MBNL1 CUG block = inhibitors of human MBNL1 binding to CUG repeat RNA; TR-FRET MBNL1-His/biotin-(CUG)12 binding, 665/545 ratio; Potency, µM (highest dose often 57.5 µM), usual class: inhibitors; 280,000 compounds, 0.036% hits; AID 2675; active = well fitted inhibition curve with a large enough effect in the signal ratio, with a control signal flat, not every such curve was filed as active; inconclusive = small, poorly fitted or top-dose-only effect, or effect the other way, or a change in a side signal; inactive = no such curve, though single readings can be large or run the other way; the % refers to the signal ratio
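Ratiometric TR-FRET (665 over 545 nm, excitation 340 nm) tracks disruption of MBNL1-His/biotin-(CUG)12 complex after 60 min at room temperature, with compounds at 92 nM to 58 uM final.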
KCNH2 3.1 block = inhibitors of human KCNH2 3.1 potassium channel isoform. activity change, % (tested at about 1.8 µM). 340,000 compounds, 0.95% hits. U2OS KCNH2 3.1, thallium flux FluxOr; hits give low values;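 active = maximum activity change below -70%; inconclusive = maximum activity change from -70% to -50%; inactive = maximum activity change above -50%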;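 also: thallium influx rate constant from kinetic fluorescence after stimulation buffer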
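Thallium flux read-out: FluxOr dye with Red40 quencher in HBSS/HEPES, 45 min at RT. Rate constants from kinetic reads were normalized to positive and negative DMSO controls. Cells: U2OS virally expressing the 3.1 isoform.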
VDR inh = vitamin D3 receptor (human) inhibition | P11473 | Potency, µM, actives largely listed as inhibitors | VDR-SRC2-3 peptide fluorescence polarization, 2 h | 400,000 compounds, 0.93% hits
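Two reagent solutions held at 4 deg C in the dark were dispensed, compounds pinned at 23 nl, and the mixture incubated 2 h at room temperature. Read-out: fluorescence polarization of VDR–SRC2-3 peptide binding.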
KCNH2 WT inh = KCNH2 (human, wildtype) channel inhibition; Q12809; U2OS, BacMam KCNH2, thallium flux FluxOr; hits give low values; 340,000 compounds, 0.37% hits; AID 720551; activity change, % at 1.84 µM;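 active = maximum activity change below -70%; inconclusive = maximum activity change between -70% and -50%; inactive = maximum activity change above -50%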
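U2OS cells were transduced with wild-type KCNH2 virus (2.03 x 10^8 / mL) for 4 h at room temperature, then cultured overnight at 37 C. Thallium flux was read with FluxOr dye. Rate constants were normalized to DMSO controls.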
Numbers stand for hits; . = inactive; ? = inconclusive; / = no result shown; ! = not confirmed by another sample; [ ] = dose if it differs, or a comment. Hits are enriched below; roughly 3.8% of the tested compounds scored in any of these assays. Unless noted, calls follow the shape of the dose curve; as a rule, active = well fitted curve in the direction sought with a large enough effect; inconclusive = small, poorly fitted or top-dose-only effect, or another doubt; inactive = no such curve, though single readings can be large; an effect the other way counts as inactive or inconclusive.

SMILES | PLK1 PBD block | CBFb RUNX1 block | MBNL1 CUG block | KCNH2 3.1 block | VDR inh | KCNH2 WT inh
S=C(NCCCc1cnc[nH]1)NCCCN(Cc1ccc(Cl)cc1)c1cc(-c2ccccc2)ccn1 | / | / | / | / | . | /
S=C(NC1CCCCC1)c1ccc2c(c1)OCO2 | 19µM | . | . | . | . | .
Cc1ccc(C)c(S(=O)(=O)c2nnn3c2nc(N2CCCCC2)c2sccc23)c1 | / | / | / | / | . | /
Cc1nc2c(C)cccc2cc1C(=O)N/N=C/c1ccc(C(=O)O)cc1 | 30µM | . | . | . | . | .
CCCCN(C(=O)CCC(=O)Nc1cc(C)on1)C(C(=O)NC1CCCC1)c1ccc(OCC)cc1 (centres undefined) | . | / | . | . | . | .
O=C(NCCN1CCN(C(=O)c2ccc([N+](=O)[O-])cc2)CC1)C(=O)NCc1ccccc1 | . | / | ? | -80 | . | .
O=C(NC(NC(=S)Nc1ccccc1C(=O)O)C(Cl)(Cl)Cl)c1cccc([N+](=O)[O-])c1 (centres undefined) | 23.8µM | . | ? | . | ? | .
CC(OC(=O)c1nc(-c2ccccc2)n(-c2ccccc2)n1)C(=O)Nc1cc(Cl)cc(Cl)c1 (centres undefined) | . | . | . | . | . | -142
Cc1cccc(Cn2c(CNS(=O)(=O)c3ccc(C(C)C)cc3)nc3cccnc32)c1 | / | / | / | / | . | /
CCN1/C(=C2\C(=O)N(c3ccccc3)N=C2C)C=Cc2cc(C)ccc21 | . | . | ? | -102 | . | .
CC(COc1ccccc1)N1CCC(CO)(Cc2ccccc2)CC1 (centres undefined) | . | . | . | -72 | . | .
COc1ccc(NC(=O)c2ccccc2Sc2ccc(NC(C)=O)nc2)cc1 | . | . | . | . | . | .
CCCC(=O)Nc1nnc(S(=O)(=O)N(C)Cc2ccco2)s1 | 27µM | / | . | . | ? | .
COC(=O)CNS(=O)(=O)c1ccc(C)cc1 | ? | . | . | . | . | .
CCN(CC)c1nc(C#N)nc(N2CCOCC2)n1 | / | / | / | / | . | /
COc1cc(C(c2sc3nc(C)nn3c2O)N2CCC3(CC2)OCCO3)cc(OC)c1OC (centres undefined) | 3µM | . | . | . | . | .
Cc1cc(OC(=O)c2ccccc2Cl)cc(=O)n1C | 26.7µM | . | . | . | . | .
O=C1CCCN1CCCNc1ccc2nnc(CCC(=O)N3CCN(c4ccc(F)cc4)CC3)n2n1 | 27µM | / | . | . | . | .
CC1CCc2c(sc3[nH]c(=S)n(C)c(=O)c23)C1 (centres undefined) | 10.6µM | / | . | . | ? | ?
CCCCn1c(=O)[nH]c2nc3cc(N)ccc3nc2c1=O | 4.7µM | . | ? | . | ? | .
COc1ccc(C)cc1Nc1nc(C)nc2sc(C)cc12 | 30µM | / | . | . | ? | .
COc1cc(/C=N/NC(=O)CC2(C)OCCCO2)ccc1OCc1ccccc1 | ? | . | / | . | . | .
COc1ccc(C2/C=C\CN(C(=O)c3ccccc3)C(Cc3ccccc3)C(=O)N2Cc2ccc(F)cc2)cc1 (centres undefined) | / | . | / | / | . | /
Cc1ccccc1NC(=O)CN1CCC(n2nnc3ccccc32)CC1 | . | . | . | . | . | .
CC1=C(C(=O)Nc2ccccc2)C(c2ccc(C(=O)O)cc2)n2nc(SCC(=O)c3ccc(C)cc3)nc2N1 (centres undefined) | / | / | / | / | . | /
SMILES | PLK1 PBD block | CBFb RUNX1 block | MBNL1 CUG block | KCNH2 3.1 block | VDR inh | KCNH2 WT inh
CCOc1ccc(OCC)c(NC(=O)CN(C)S(=O)(=O)c2ccc3[nH]c(=O)oc3c2)c1 | / | / | / | / | . | /
Cc1nc2c(C(=O)NCCC3=CCCCC3)c[nH]n2c(=O)c1Cl | 24µM | . | . | . | . | .
CCC(CC)C(=O)Nc1nnc(-c2cccs2)s1 | 30µM | . | . | . | . | .
COC(=O)c1ccc(NC(=O)N2CCc3c([nH]c4ccccc34)C2c2ccc(C)cc2)cc1 (centres undefined) | / | / | / | / | . | /
CN(C)C(=O)c1ccc(-c2nc(-n3ccnc3)c3ccccc3n2)cc1 | / | / | / | / | . | /
CC1(C)Cc2c(sc3ncn4c(=S)[nH]nc4c23)CO1 | 29.9µM | . | . | . | ? | .
CC(C)(C)OC(=O)[C@H](Cc1ccccc1)NC(=O)c1nc[nH]c1C(=O)N1CCN(c2ccccc2)CC1 | 21.2µM | / | . | . | ? | .
O=C(NC1CC(=O)N(c2ccc(Cl)cc2)C1)C(=O)c1c[nH]c2ccccc12 (centres undefined) | / | / | / | / | . | /
CCn1ccc2cc(S(=O)(=O)N3CCCN(C(=O)NCC(=O)OC)CC3)ccc21 | / | / | / | / | . | /
Cc1nn(CC(O)CN2c3ccccc3Sc3ccccc32)c(C)c1Br (centres undefined) | 3.8µM | . | . | . | ? | .
CCN(CC)CCC(=O)N1C/C(=C/c2ccccc2)C(=O)/C(=C\c2ccccc2)C1 | . | / | / | . | 45µM | .
O=C(NCc1ccc(Cl)cc1)c1n[nH]c([N+](=O)[O-])c1Cl | 18.9µM | . | ? | . | ? | /
O=[N+]([O-])c1ccc(-n2nnnc2-c2ccccc2)cc1 | 11µM | . | ? | . | 22µM | /
O=C(CSc1nccn1Cc1ccc(Cl)cc1)Nc1nc2ccccc2s1 | / | / | / | / | . | /
Cc1ccc(S(=O)(=O)/N=C(/NC(=S)Nc2ccccc2)c2ccccc2)cc1 | ? | . | . | . | . | .
CCC(=O)Nc1nnc(S(=O)(=O)N(C)Cc2ccco2)s1 | 27µM | / | . | . | ? | .
Cc1ccccc1S(=O)(=O)N1C(c2ccc(Cl)c(Cl)c2)CC=C(C(=O)O)C1c1cccc(Br)c1 (centres undefined) | 24µM | / | / | / | / | /
O=C(NNc1ccccc1F)c1sccc1Cl | / | / | / | / | . | /
Cc1ccccc1NC(=O)CCC(=O)N1CCSc2ccccc21 | / | / | / | / | . | /
CS(=O)(=O)N(CC(=O)NCc1ccc(Cl)cc1)C1CCCCC1 | 3µM | . | . | . | . | .
O=S(=O)(c1ccc(=S)[nH]c1)N1CCN(Cc2ccccc2)CC1 | ? | / | / | . | 79µM | .
COc1cccc(/C=N/NC(=O)CC(=O)NCCc2ccc(OC)c(OC)c2)c1 | 27µM | . | . | . | . | .
Cc1ccc(/C=C/c2onc(C)c2S(=O)(=O)N2CCC(C(=O)N(CCC(C)C)Cc3ccco3)CC2)cc1 | / | / | / | / | . | /
CSc1nc(-c2ccccc2)nc2c1COC(C)(C)C2 | 30µM | . | . | . | . | .
